Structures are written as SMILES.

Epidermal growth factor receptor (Homo sapiens), P00533 [L861Q], sequence (P00533 whole entry L861Q): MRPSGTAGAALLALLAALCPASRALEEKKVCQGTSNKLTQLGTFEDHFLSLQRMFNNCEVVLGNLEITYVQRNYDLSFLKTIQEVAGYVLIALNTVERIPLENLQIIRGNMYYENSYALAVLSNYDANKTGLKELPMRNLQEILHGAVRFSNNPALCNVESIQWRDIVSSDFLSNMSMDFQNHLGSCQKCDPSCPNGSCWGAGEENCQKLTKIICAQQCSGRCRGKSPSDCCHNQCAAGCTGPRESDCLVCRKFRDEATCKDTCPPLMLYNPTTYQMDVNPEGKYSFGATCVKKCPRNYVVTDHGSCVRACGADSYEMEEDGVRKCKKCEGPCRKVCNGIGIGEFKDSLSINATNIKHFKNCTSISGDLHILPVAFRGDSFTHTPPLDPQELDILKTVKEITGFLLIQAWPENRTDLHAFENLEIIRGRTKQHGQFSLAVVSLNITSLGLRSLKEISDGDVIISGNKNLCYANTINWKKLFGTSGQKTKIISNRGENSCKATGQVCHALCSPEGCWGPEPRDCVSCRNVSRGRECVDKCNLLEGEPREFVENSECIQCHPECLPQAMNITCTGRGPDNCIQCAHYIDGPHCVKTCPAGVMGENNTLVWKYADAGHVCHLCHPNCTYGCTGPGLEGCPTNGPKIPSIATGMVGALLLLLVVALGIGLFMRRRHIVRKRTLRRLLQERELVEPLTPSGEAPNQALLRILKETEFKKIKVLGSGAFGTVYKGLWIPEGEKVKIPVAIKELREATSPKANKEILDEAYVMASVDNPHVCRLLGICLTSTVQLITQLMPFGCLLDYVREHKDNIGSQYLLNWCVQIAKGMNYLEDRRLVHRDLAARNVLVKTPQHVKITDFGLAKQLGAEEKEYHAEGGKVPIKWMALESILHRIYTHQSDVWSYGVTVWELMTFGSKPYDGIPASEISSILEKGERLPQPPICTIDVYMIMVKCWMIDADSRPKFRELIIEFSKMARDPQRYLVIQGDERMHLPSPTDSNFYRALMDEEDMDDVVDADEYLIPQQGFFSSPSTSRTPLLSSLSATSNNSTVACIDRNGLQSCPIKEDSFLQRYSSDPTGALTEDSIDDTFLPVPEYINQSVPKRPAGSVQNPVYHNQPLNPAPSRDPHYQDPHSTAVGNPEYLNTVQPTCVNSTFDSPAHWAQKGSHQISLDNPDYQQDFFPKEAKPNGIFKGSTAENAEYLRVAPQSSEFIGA

The subject of the first test is Epidermal growth factor receptor (Homo sapiens), P00533 [L861Q]. Conditions: at 0.1 µM.
With `COc1ccc(-c2oc3ncnc(N)c3c2-c2ccc(NC(=O)Nc3cc(C(F)(F)F)ccc3F)cc2)cc1`, the inhibition turned out to be 4.81%.
Same read-out and setting: under `Fc1cccc(COc2ccc(Nc3ncnc4sc(-c5ccco5)cc34)cc2Cl)c1` stands 30.2%; under `COc1cc(N2CCN(C(C)C)CC2)ccc1Nc1nc(Nc2ccc(F)cc2C(N)=O)c2cc[nH]c2n1`, 3.8%.
On the same count and under the same terms, under `CN(C)CCOc1ccc(-c2nc(-c3ccncc3)c(-c3ccc4c(c3)CC/C4=N\O)[nH]2)cc1` stands 2.57%; under `NC(=O)c1sc(-n2cnc3ccc(C(F)(F)F)cc32)cc1OCc1ccccc1Br`, 4.73%.
For the molecule `Nc1nc(-c2cccc(Cl)c2)c(-c2ccc3ncccc3n2)s1`, the inhibition came out at 3.07%.
On the same count and under the same terms, under `CCCN1CCC(c2ccc(Nc3nc(Nc4cc(F)ccc4C(N)=O)c4cc[nH]c4n3)c(OC)c2)CC1` stands 6.31%; under `CCn1cc(-c2ccnc3[nH]ccc23)c(-c2cccc(NC(=O)Nc3ccc(OCc4ccccc4)cc3)c2)n1`, -1.65%.
The same measure, in the same setting: under `NS(=O)(=O)c1ccc(Nc2ncc(-c3ccccc3)o2)cc1` stands 2.61%.
On the same count and under the same terms, under `CCCN(CCS(C)(=O)=O)Cc1ccc(-c2ccc3ncnc(Nc4ccc(OCc5cccc(F)c5)c(Cl)c4)c3c2)o1` stands 53%; under `CCN(CC)S(=O)(=O)c1ccc(OC)c(Nc2ncc(-c3ccccc3)o2)c1`, 3.42%.
Regarding `CS(=O)(=O)CCNCc1coc(-c2ccc3ncnc(Nc4ccc(OCc5ccccc5)cc4)c3c2)c1`, the inhibition was 39.1%.
For the molecule `N#Cc1c(NC(=O)CN2CCOCC2)sc2c1CCCC2`, the inhibition stood at 3.34%.
As for `COc1cccc(-n2ncc3c(N/N=C/c4ccc(F)cc4)ncnc32)c1`, the inhibition came to 5.16%.
Same read-out and setting: with `O=C(O[C@H]1CN[C@H](C#Cc2cc3ncnc(Nc4ccc(Cc5ccccc5)cc4)c3s2)C1)N1CCOCC1` the figure was 15.1%.
Same read-out and setting: with `COc1cc2c(cc1Nc1nc(Nc3ccsc3C(N)=O)c3cc[nH]c3n1)N(C(=O)CN(C)C)CCC2(C)C` the figure was 1.86%.
Same read-out and setting: under `CCc1nn2ncccc2c1-c1ccnc(NC2CC2)n1` stands 1.81%; under `Cc1ccc(O)cc1Nc1ccnc2cc(-c3ccccn3)ccc12`, 59.8%.

Another test shares this test system. Conditions: at 1 µM.
On to `CNC(=O)c1cccc(C#Cc2cncnc2Nc2ccc(OCc3cccc(F)c3)c(Cl)c2)c1`, for which the inhibition came to 45.7%.
Regarding `Fc1ccc(-c2cc(-c3c[nH]nc3-c3ccccn3)ccn2)cc1`, the inhibition came to 7.94%.
In the case of `CN1CCC(n2cnc(-c3ccc(F)cc3)c2-c2ccnc(Nc3ccccc3)n2)CC1`, the inhibition is 51.3%.
The same measure, in the same setting: under `CCn1c(-c2nonc2N)nc2c(C#CC(C)(C)O)ncc(OC3CCNCC3)c21` stands -0.16%.
Still for that read-out and setting: under `COc1cccc(-c2c[nH]c3c(N/N=C/c4ccncc4)ncnc23)c1` stands 45.4%.
As to `Cc1ccc2c(-c3ccnc(Nc4ccccc4)n3)c(-c3ccc(F)cc3)nn2n1`, the inhibition was 87.8%.
As for `COC(=O)Nc1nc2ccc(Oc3ccc(NC(=O)Nc4cccc(Cl)c4)cc3)cc2[nH]1`, the inhibition is -0.8%.
The same measure, in the same setting: under `COc1ccc(-c2cc(-c3c[nH]nc3-c3ccccn3)ccn2)cc1` stands 4.33%; under `COc1cc(/C=N/Nc2ncnc3[nH]ncc23)ccc1O`, 4.72%.
Still for that read-out and setting: with `[O-][S+]1CCN(Cc2ccc(-c3ccc4ncnc(Nc5ccc(OCc6cccc(F)c6)c(Cl)c5)c4c3)o2)CC1` the figure was 95.7%; with `CCNC(=O)O[C@H]1CN[C@H](C#Cc2cc3ncnc(Nc4ccc(OCc5cccc(F)c5)c(Cl)c4)c3s2)C1`, 67%; with `CC1=C(C(=O)Nc2cc(Cl)c3[nH]ncc3c2)C(c2ccc(C(F)(F)F)cc2)CC(=O)N1` (configuration not stated), 2.45%.
The same measure, in the same setting: with `c1ccc(-c2nc3n(c2-c2ccc4c(c2)OCO4)CCC3)nc1` the figure was 1.07%.
On to `CCOc1ccc2c(-c3ccnc(Nc4cccc(C(F)(F)F)c4)n3)cnn2n1`, for which the inhibition is -0.42%.
Still for that read-out and setting: under `CCN1CCC(CC(=O)Nc2n[nH]c3nnc(-c4cccc(F)c4F)cc23)CC1` stands -0.91%; under `COc1ccc2[nH]c3c4[nH]c5ccc(OC)cc5c4c4c(c3c2c1)C(=O)NC4=O`, 21.2%; under `COc1ccc(-c2oc3ncnc(N)c3c2-c2ccc(NC(=O)Nc3cc(C(F)(F)F)ccc3F)cc2)cc1`, 7.85%.
On the same count and under the same terms, with `Fc1cccc(COc2ccc(Nc3ncnc4sc(-c5ccco5)cc34)cc2Cl)c1` the figure was 51%; with `COc1cc(N2CCN(C(C)C)CC2)ccc1Nc1nc(Nc2ccc(F)cc2C(N)=O)c2cc[nH]c2n1`, 23.1%.
On the same count and under the same terms, with `CN(C)CCOc1ccc(-c2nc(-c3ccncc3)c(-c3ccc4c(c3)CC/C4=N\O)[nH]2)cc1` the figure was 8.13%; with `NC(=O)c1sc(-n2cnc3ccc(C(F)(F)F)cc32)cc1OCc1ccccc1Br`, 1.73%; with `Nc1nc(-c2cccc(Cl)c2)c(-c2ccc3ncccc3n2)s1`, 10.1%.
Regarding `CCCN1CCC(c2ccc(Nc3nc(Nc4cc(F)ccc4C(N)=O)c4cc[nH]c4n3)c(OC)c2)CC1`, the inhibition was found to be 28.4%.
On the same count and under the same terms, with `CCn1cc(-c2ccnc3[nH]ccc23)c(-c2cccc(NC(=O)Nc3ccc(OCc4ccccc4)cc3)c2)n1` the figure was 2.37%.
For `NS(=O)(=O)c1ccc(Nc2ncc(-c3ccccc3)o2)cc1`, the inhibition worked out at 2.73%.
On the same count and under the same terms, under `CCCN(CCS(C)(=O)=O)Cc1ccc(-c2ccc3ncnc(Nc4ccc(OCc5cccc(F)c5)c(Cl)c4)c3c2)o1` stands 88.2%; under `CCN(CC)S(=O)(=O)c1ccc(OC)c(Nc2ncc(-c3ccccc3)o2)c1`, 2.22%.
Still for that read-out and setting: with `CS(=O)(=O)CCNCc1coc(-c2ccc3ncnc(Nc4ccc(OCc5ccccc5)cc4)c3c2)c1` the figure was 76%; with `N#Cc1c(NC(=O)CN2CCOCC2)sc2c1CCCC2`, 3.29%; with `COc1cccc(-n2ncc3c(N/N=C/c4ccc(F)cc4)ncnc32)c1`, 12%.
The same measure, in the same setting: under `O=C(O[C@H]1CN[C@H](C#Cc2cc3ncnc(Nc4ccc(Cc5ccccc5)cc4)c3s2)C1)N1CCOCC1` stands 26.9%; under `COc1cc2c(cc1Nc1nc(Nc3ccsc3C(N)=O)c3cc[nH]c3n1)N(C(=O)CN(C)C)CCC2(C)C`, 14.5%; under `CCc1nn2ncccc2c1-c1ccnc(NC2CC2)n1`, 2.47%.
As for `Cc1ccc(O)cc1Nc1ccnc2cc(-c3ccccn3)ccc12`, the inhibition turned out to be 91.9%.

For orientation: inhibition means the relative decrease from the control value, in per cent.

Source of the values: ChEMBL document CHEMBL1961873, “Compounds: GSK PKIS; Assays: Nanosyn kinase panel” (2012).
